For this assay, the target named is Genome polyprotein (dengue virus type 2) (UniProt P29990).
Where [1] appears, read: Thailand/16681/1984, Concentration 25.0 uM, Number of replicates 1.0.

About 110 (5.5%) of roughly 2,000 compounds showed an effect of 50% or more. The entries come from a sample that favours strong results as a whole.

Among the data in ChEMBL document CHEMBL5606460, “ASAP - DENV-2 NS2B-NS3 protease fluorescence single point” (2024) are inhibition values, retold here.

The term inhibition denotes the drop in the measured response relative to a control, in per cent.

Take `Cc1cc(CO)c2cccc(CC(=O)Nc3ccc(C(=O)O)o3)c2n1`: the inhibition was 88.9% (Thailand/16681/1984, Concentration 49.95 uM, Number of replicates 2.0, Standard deviation 0.6719381020899052 %) and 94% (Thailand/16681/1984, Concentration 99.9 uM, Number of replicates 2.0, Standard deviation 0.0646782165500299 %).

With `Cc1cc(CO)c2cccc(CC(=O)NC[C@H](C)O)c2n1`, under “Thailand/16681/1984, Concentration 99.9 uM, Number of replicates 2.0, Standard deviation 0.37872079112567497 %”, the inhibition is -9.3%.

`Cc1cc(CO)c2cccc(Cc3cccc(C(=O)Nc4ccc(C(=O)O)o4)c3)c2n1`: the inhibition came to 35.3% (Thailand/16681/1984, Concentration 49.95 uM, Number of replicates 2.0, Standard deviation 0.4498774840540114 %) and 80.5% (Thailand/16681/1984, Concentration 99.9 uM, Number of replicates 2.0, Standard deviation 0.6611646932609445 %).

`O=Cc1ccc(N2CCC(C(=O)Nc3ccccc3Oc3ccccc3)CC2)cc1`: the inhibition under setting [1] is 14.2%.

For `c1ccc2c([C@H]3CCN(Cc4ccon4)C3)c[nH]c2c1`, the inhibition (Thailand/16681/1984, Concentration 49.5 uM, Number of replicates 2.0, Standard deviation 1.9476178393933903 %) is -2.85%; the inhibition (Thailand/16681/1984, Concentration 99.01 uM, Number of replicates 2.0, Standard deviation 2.5164078728535832 %) was -2.25%; the inhibition (Thailand/16681/1984, Concentration 198.0 uM, Number of replicates 2.0, Standard deviation 2.4110409873352823 %) was -1.68%.

As to `O=Cc1ccc(N2CCC(C(=O)N3CCN(CCOc4ccccc4)CC3)CC2)cc1`, the inhibition under setting [1] stood at 11.7%.

For the compound `CC(C)Nc1nc2ccc(C(=O)NCc3cnn(C)c3)cc2[nH]1`, the inhibition reads like this: (Thailand/16681/1984, Concentration 49.5 uM, Number of replicates 2.0, Standard deviation 2.4534347281334856 %) -3.32%; (Thailand/16681/1984, Concentration 99.01 uM, Number of replicates 2.0, Standard deviation 2.252490861313308 %) -2.73%; (Thailand/16681/1984, Concentration 198.0 uM, Number of replicates 2.0, Standard deviation 1.9859869815785558 %) -2.52%.

On to `NCc1ccc(C[C@H](NC(=O)c2ccccc2)C(=O)Nc2cccc(C(N)=O)c2)cc1`, for which the inhibition was -3.21% (Thailand/16681/1984, Concentration 49.5 uM, Number of replicates 2.0, Standard deviation 0.2094720287352659 %); -1.98% (Thailand/16681/1984, Concentration 99.01 uM, Number of replicates 2.0, Standard deviation 1.2712236353041253 %); -0.193% (Thailand/16681/1984, Concentration 198.0 uM, Number of replicates 2.0, Standard deviation 0.9103772804850719 %).

Regarding `N#Cc1ccc(C[C@H](NC(=O)c2ccccc2)C(=O)NCCCCNC(=N)N)cc1`, the inhibition by setting is: (Thailand/16681/1984, Concentration 49.5 uM, Number of replicates 2.0, Standard deviation 0.6326801671633419 %) -5.12%; (Thailand/16681/1984, Concentration 99.01 uM, Number of replicates 2.0, Standard deviation 1.2914777248245206 %) -4.14%; (Thailand/16681/1984, Concentration 198.0 uM, Number of replicates 2.0, Standard deviation 0.45252363179091937 %) -1.98%.

Turning to `N=C(N)NCCC[C@H](NC(=O)[C@H](Cc1ccc(CN)cc1)NC(=O)c1ccccc1)B(O)O`, the inhibition is, setting by setting: (Thailand/16681/1984, Concentration 25.0 uM, Number of replicates 3.0, Standard deviation 0.03506963405710981 %) 99.2%; (Thailand/16681/1984, Concentration 49.5 uM, Number of replicates 2.0, Standard deviation 0.000841588271065532 %) 99.2%; (Thailand/16681/1984, Concentration 49.5 uM, Number of replicates 2.0, Standard deviation 0.023586050776272474 %) 99.1%; (Thailand/16681/1984, Concentration 49.5 uM, Number of replicates 2.0, Standard deviation 0.03248746518177329 %) 99.4%; (Thailand/16681/1984, Concentration 49.5 uM, Number of replicates 2.0, Standard deviation 0.05596562002585788 %) 99.3%; (Thailand/16681/1984, Concentration 49.5 uM, Number of replicates 2.0, Standard deviation 0.06712205941408557 %) 99.5%. For the same compound, the inhibition is, setting by setting: (Thailand/16681/1984, Concentration 49.5 uM, Number of replicates 2.0, Standard deviation 0.09040060678362256 %) 99.2%; (Thailand/16681/1984, Concentration 49.5 uM, Number of replicates 2.0, Standard deviation 0.09520737056259301 %) 99.3%; (Thailand/16681/1984, Concentration 49.95 uM, Number of replicates 2.0, Standard deviation 0.47465039008435067 %) 97.5%; (Thailand/16681/1984, Concentration 99.01 uM, Number of replicates 2.0, Standard deviation 0.0013325147625204256 %) 99.6%; (Thailand/16681/1984, Concentration 99.01 uM, Number of replicates 2.0, Standard deviation 0.024875407165917744 %) 99.7%; (Thailand/16681/1984, Concentration 99.01 uM, Number of replicates 2.0, Standard deviation 0.05930499912707304 %) 99.8%. For the same compound, the inhibition is, setting by setting: (Thailand/16681/1984, Concentration 99.01 uM, Number of replicates 2.0, Standard deviation 0.0639876825840274 %) 99.6%; (Thailand/16681/1984, Concentration 99.01 uM, Number of replicates 2.0, Standard deviation 0.06968458780354793 %) 99.8%; (Thailand/16681/1984, Concentration 99.01 uM, Number of replicates 2.0, Standard deviation 0.07464240588758142 %) 99.5%; (Thailand/16681/1984, Concentration 99.01 uM, Number of replicates 2.0, Standard deviation 0.12292583554166162 %) 99.6%; (Thailand/16681/1984, Concentration 99.9 uM, Number of replicates 2.0, Standard deviation 0.4080138623651106 %) 98.7%; (Thailand/16681/1984, Concentration 198.0 uM, Number of replicates 2.0, Standard deviation 0.0010358009490037316 %) 99.7%. In addition, the inhibition is, setting by setting: (Thailand/16681/1984, Concentration 198.0 uM, Number of replicates 2.0, Standard deviation 0.007655216388730705 %) 99.8%; (Thailand/16681/1984, Concentration 198.0 uM, Number of replicates 2.0, Standard deviation 0.011571838727151066 %) 99.8%; (Thailand/16681/1984, Concentration 198.0 uM, Number of replicates 2.0, Standard deviation 0.02492935513201169 %) 99.9%; (Thailand/16681/1984, Concentration 198.0 uM, Number of replicates 2.0, Standard deviation 0.05517797972088629 %) 99.9%; (Thailand/16681/1984, Concentration 198.0 uM, Number of replicates 2.0, Standard deviation 0.06791509451566656 %) 99.8%; (Thailand/16681/1984, Concentration 198.0 uM, Number of replicates 2.0, Standard deviation 0.07632018763310308 %) 99.6%.

With `O=Cc1ccc(N2CCC(C(=O)N3CCN(c4ccnc5cc(Cl)ccc45)CC3)CC2)cc1`, under setting [1], the inhibition worked out at 1.86%.

Consider `CC(C)CC(=O)N1CCC(NC(=O)C2CCN(c3ccc(C=O)cc3)CC2)CC1`, for which the inhibition under setting [1] was 14.2%.
